Test results: PubChem BioAssay AID488969 (Vanderbilt High Throughput Screening Facility, 2010)
The full ranking holds about 110,000 compounds; the median of “z-score” is about -0.1, and the highest 2% start at about 2. What follows is part of a selection rich in the highest values, with near analogues and random picks from the rest. Active and inactive are the calls of the source.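 Rule for the calls: active = z-score in the third read window above 3 or below -3; inactive = the rest.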

molecular target: Metabotropic glutamate receptor 8 (Rattus norvegicus) (UniProt P70579); experiment: mGluR8 Gi/Go-coupled signaling modulation – cell-based, rat, thallium flux, HTS, primary screen (AID 488969); conditions: HEK293 rat mGluR8, GIRK (G protein-gated inwardly rectifying potassium channel) thallium flux, FluoZin2; at 10 µM; stronger effect = higher value; submaximal glutamate (EC20) added with thallium
Sequence (P70579 whole entry, looked up): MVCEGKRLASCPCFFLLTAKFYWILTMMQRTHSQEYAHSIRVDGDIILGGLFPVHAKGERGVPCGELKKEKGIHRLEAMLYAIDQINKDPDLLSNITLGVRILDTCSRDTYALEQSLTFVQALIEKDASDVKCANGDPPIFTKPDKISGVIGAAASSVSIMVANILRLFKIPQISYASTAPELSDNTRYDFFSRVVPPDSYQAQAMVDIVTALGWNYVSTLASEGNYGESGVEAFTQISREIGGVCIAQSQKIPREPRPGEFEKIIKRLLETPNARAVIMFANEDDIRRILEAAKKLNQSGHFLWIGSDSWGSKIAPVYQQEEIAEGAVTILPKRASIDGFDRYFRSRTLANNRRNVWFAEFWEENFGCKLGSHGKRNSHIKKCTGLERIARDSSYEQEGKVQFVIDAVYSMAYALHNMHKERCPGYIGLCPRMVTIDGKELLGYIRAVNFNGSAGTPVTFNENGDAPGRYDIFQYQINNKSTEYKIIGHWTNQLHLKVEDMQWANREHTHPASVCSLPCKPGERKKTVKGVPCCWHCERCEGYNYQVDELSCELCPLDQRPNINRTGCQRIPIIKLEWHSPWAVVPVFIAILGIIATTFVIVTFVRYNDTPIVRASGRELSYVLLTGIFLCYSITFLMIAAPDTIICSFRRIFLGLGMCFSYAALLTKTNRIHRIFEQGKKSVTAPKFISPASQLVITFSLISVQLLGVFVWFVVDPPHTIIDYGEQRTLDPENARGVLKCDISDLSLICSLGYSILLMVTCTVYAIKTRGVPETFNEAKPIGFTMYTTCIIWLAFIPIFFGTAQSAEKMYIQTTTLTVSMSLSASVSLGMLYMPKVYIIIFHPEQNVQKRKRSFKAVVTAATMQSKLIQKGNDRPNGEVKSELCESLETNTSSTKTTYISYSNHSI

| SMILES | z-score |
| --- | --- |
| CCN1CCN(C(=O)c2ccc3c(=O)n(C4CCCC4)c(=S)[nH]c3c2)CC1 | 5.09 (active) |
| O=C1NCCCc2c1oc1ccc(O)cc21 | -0.602 |
| CCOC(=O)CN1NC2(CCC(C(C)(C)C)CC2)NC1=S (stereo not given) | 2.66 |
| COc1ccc(C2/C(=C(\O)c3ccc(OC)c(Cl)c3)C(=O)C(=O)N2CCN(C)C)cc1 (stereo not given) | -0.505 |
| CCOC(=O)Cc1csc(NC(=O)c2ccc(Br)o2)n1 | 0.017 |
| FC(F)(F)Oc1ccc(NC(=S)NCc2ccccc2)cc1 | 3.23 (active) |
| S=c1[nH]nc(C2CC2c2ccc(Cl)cc2)n1-c1ccc(Cl)cc1 (stereo not given) | 0.549 |
| O=C(Nc1ccccc1)/C(=C\c1ccc2c(c1)OCO2)NC(=O)c1ccco1 | -0.0407 |
| CCc1cc2c(=O)c(Oc3ccccc3)c(C)oc2cc1O | 0.432 |
| Cc1ccc2cc3cc(C(=O)N4CCN(Cc5ccccc5)CC4)sc3nc2c1 | 0.586 |
| CCCCNS(=O)(=O)c1ccc2c(c1)oc(=O)n2CC(=O)OCC | 0.0209 |
| COc1ccc(NC(=O)C2CCCN(S(=O)(=O)c3cccs3)C2)cc1OC (stereo not given) | -0.257 |
| CC(/C=N/n1c(-c2ccccc2)n[nH]c1=S)=C\c1ccco1 | 6.02 (active) |
| CCOc1ccccc1N1CCN(C(=S)NC(=O)C23CC4CC(CC(C4)C2)C3)CC1 | 4.1 (active) |
| CCOC(=O)CNS(=O)(=O)c1ccc(C(=O)O)cc1 | 0.207 |
| CCn1cc(CNC(=O)CCSc2nc(-c3ccco3)cc(C(F)(F)F)n2)cn1 | -0.23 |
| CCN(CC)C(=O)COc1ccc2oc(C)c(C(=O)OC(C)C)c2c1 | -0.537 |
| COc1ccc(NC(=O)Nc2ccc(Br)cn2)cc1OC | -0.221 |
| C(=N\n1cnnc1)/c1nc2ccccc2[nH]1 | -0.217 |
| CCN(c1ccccc1)S(=O)(=O)c1cc(C(=O)Nc2ccc(F)c(F)c2)ccc1F | -0.178 |
| O=C(NCCCn1ccnc1)Nc1cccc(Cl)c1 | 0.583 |
| CCn1nc([N+](=O)[O-])c(C(C#N)c2nc3ccccc3n2C)c(Cl)c1=O (stereo not given) | -0.682 |
| Cc1ccc(Nc2nc(N)c([N+](=O)[O-])c(NCc3ccco3)n2)cc1C | 0.169 |

| SMILES | z-score |
| --- | --- |
| Cc1ccc(S(=O)(=O)Nc2cc(C(F)(F)F)ccc2N2CCOCC2)cc1 | 0.266 |
| CCOC(=O)c1ccc(-n2c(C)ccc2C)cc1 | -0.201 |
| Cc1ccccc1NC(=S)NC(=O)CCc1ccccc1 | 2.94 |
| O=C(C(Cc1ccccc1)N1C(=O)C2C3C=CC(C3)C2C1=O)N1CCCCC1 (stereo not given) | -0.174 |
| CC(=O)c1cccc(NC(=O)C2CC(c3ccc(F)cc3)=NO2)c1 (stereo not given) | -0.0875 |
| Cc1ccc(CSc2ncnc3c2cnn3-c2ccc(C)cc2)cc1 | 1.75 |
| CCn1c(=O)n(CC)c2cc(S(N)(=O)=O)c(C)cc21 | 0.381 |
| CCCNC(=O)c1cccc(COCC(F)(F)C(F)F)c1 | -0.0567 |
| CC(/C=N/NC(=O)c1ccc(CN2c3cccc4cccc(c34)S2(=O)=O)cc1)c1ccccc1 (stereo not given) | -0.557 |
| Cc1cc(C(=O)COc2ncnc3sccc23)c(C)n1C1CC1 | -0.349 |
| CCOc1ccc(NC(=S)N/N=C(\C)Cc2ccc(OC)cc2)cc1 | 1.35 |
| COC(=O)c1c(NS(=O)(=O)c2cccs2)sc2c1CCCC2 | 6.32 (active) |
| Cc1ccc(Nc2nc(N)c([N+](=O)[O-])c(N3CCOCC3)n2)cc1C | -0.153 |
| Cc1cc(C)c(C)c(S(=O)(=O)NCc2ccc(C(=O)N3CCCCC3)cc2)c1C | 0.249 |
| Cc1ccc2cccc(NC(=S)NC(=O)c3ccccc3)c2n1 | 1.02 |
| CCOC(=O)Cn1c(=N)n(Cc2ccccc2)c2ccccc21 | 0.46 |
| CC(=O)c1nc(N2C(=O)CC(Cc3cccc(C)c3)C2=O)sc1C (stereo not given) | -0.395 |
| COc1ccc(NC(=O)Nc2cc(C)ccc2OC)cc1 | 2.83 |
| O=S(=O)(NCCOc1cccc2cccnc12)c1ccc(F)cc1 | -0.153 |
| O=C(NC(=S)Nn1cnc2c(cnn2-c2ccccc2)c1=O)c1ccc(Oc2ccccc2)cc1 | 2.08 |
| CC(C)C(c1nnnn1C1CCCC1)N(C)C1CCCCC1 (stereo not given) | -0.559 |
| CCCCn1c(-c2cccnc2)n[nH]c1=S | -0.106 |
| O=C(NCC1CCCO1)C(c1cccs1)N(Cc1cccs1)C(=O)c1ccc(-c2ccccc2)[nH]1 (stereo not given) | -0.486 |

| SMILES | z-score |
| --- | --- |
| O=C(CC1Oc2ccccc2NC1=O)NC1CC1 (stereo not given) | 2.19 |
| COc1cccc(N/C=C(\C#N)c2ccc(OCCCF)cc2)c1 | 0.135 |
| O=C1/C(=C\c2ccccn2)SC(=S)N1Nc1ncc(C(F)(F)F)cc1Cl | 3.17 (active) |
| CCC1CCCCN1C(=O)CSc1nnc(-c2ccc(Cl)cc2)o1 (stereo not given) | -0.41 |
| O=C(Cn1ccc2ccccc2c1=O)N1CCN(Cc2ccc3c(c2)OCO3)CC1 | 0.477 |
| Cc1cc(C)nc(NS(=O)(=O)c2ccc(NC(=O)c3ccc(S(=O)(=O)N4CC(C)OC(C)C4)cc3)cc2)n1 (stereo not given) | -0.605 |
| O=C(c1cc2cc(Br)ccc2oc1=O)N1CCCC1 | 0.0138 |
| CC1CCC(C(C)C)C(OC(=O)CSc2nc(N)cc(=O)[nH]2)C1 (stereo not given) | -0.124 |
| Cc1ccc2nc(NC(=S)NC(=O)c3cccs3)sc2c1 | 4.64 (active) |
| CC1(C)NC(=O)N(CC(O)COc2ccc(-c3ccc(C#N)cc3)cc2)C1=O (stereo not given) | 5.36 (active) |
| CC(C)(C)C1CCc2c(C(=O)NNC(=O)/C=C/C(=O)O)csc2C1 (stereo not given) | -0.42 |
| C=CCn1c(-c2cccc(OC)c2)n[nH]c1=S | -0.21 |
| COc1ccc(CCNC(=O)C2CCCN(S(=O)(=O)c3cnc[nH]3)C2)cc1OC (stereo not given) | -0.0112 |
| O=C(CCCN1C(=O)c2ccccc2C1=O)OC1CSCC1NC(=O)c1ccccc1 (stereo not given) | -0.17 |
| Oc1c(/C=N/c2ncn[nH]2)ccc2ccccc12 | 0.0888 |
| CCCOc1ccc(N2C(=O)CC(N(CCc3ccc(OC)cc3)C(=O)c3cccc(F)c3)C2=O)cc1 (stereo not given) | -0.214 |
| Cn1c(=O)c2cc(S(=O)(=O)N3CCOCC3)ccc2n(C)c1=O | 0.139 |
| Cc1ccccc1CN1CCN(CC(=O)NCc2ccccc2)C1=O | 0.0216 |
| CC(C)OCCCNC(=O)c1ccc(Br)cc1 | 0.954 |
| Cc1c(N2C(=O)CS/C2=N\N=C\c2ccc(Cl)cc2)c(=O)n(-c2ccccc2)n1C | -0.118 |
| O=C(COc1ccccc1)Nc1nnc(-c2ccccc2)o1 | -0.421 |
| CN1CCN(CCNC(=O)Nc2ccccc2C(F)(F)F)CC1 | -0.464 |
| Cc1cc(NC(=O)C(C)Oc2ccc(Cl)cc2Cl)n(-c2ccccc2)n1 (stereo not given) | -0.237 |

| SMILES | z-score |
| --- | --- |
| COc1ccc(-c2nc(NC(=O)c3ccc(OCC(=O)N4CCOCC4)c(OC)c3)sc2C)cc1 | -0.218 |
| CC(C)CC(=O)NC(=S)Nc1nc(-c2ccccc2)cs1 | 0.855 |
| Cc1cccc(-n2c(C)nc3sccc3c2=O)c1 | 1.99 |
| CCN(CCO)c1ncnc2c1sc1nc(C(C)C)c3c(c12)CC(C)(C)OC3 | -0.241 |
| O=c1c2ccccc2nc(-c2cccc(Cl)c2)n1O | 1.74 |
| CNC(=O)CCSc1ccc(C)cc1 | 1.02 |
| N/C(=N\OC(=O)CCc1ccccc1)c1ccc(Br)cc1 | 0.12 |
| Cc1cccc(Nc2nc(NCc3ccco3)c3ccccc3n2)c1 | 0.729 |
| Fc1ccc(NC(=S)NN=C2CCCCCC2)cc1 | 12 (active) |
| CC(C)N=c1scc(-c2ccco2)n1/N=C/c1ccc(O)c(O)c1 | 1.68 |
| COc1cc(OC)cc(C(=O)Nc2nc(-c3ccccc3)c(-c3ccccc3)o2)c1 | 3.64 (active) |
| Cc1ccc(/C=N/NC(=O)c2cccc([N+](=O)[O-])c2)o1 | -0.121 |
| CCS(=O)(=O)N1CCN(C(=O)COc2ccc(-c3ccccc3)cc2)CC1 | -0.0325 |
| CCN(CC)c1nc2nonc2nc1N(CC)CC | 2.53 |
| O=C(NCC1CCCO1)c1cccc(Br)c1 (stereo not given) | 0.348 |
| COC(=O)c1ccccc1NC(=S)NC(=O)c1ccc2ccccc2c1 | 0.231 |
| CC1=NN(c2ccccc2)C(=O)C1C(=O)c1ccccc1 (stereo not given) | -0.168 |
| Cc1sc2ncnc(SCC(=O)N3CCCC3=O)c2c1C | 2.71 |
| O=C(NC1CCCCC1)C(c1ccccc1)N(Cc1ccc2c(c1)OCO2)C(=O)c1cnsn1 (stereo not given) | 2.16 |
| CCOc1ccc(-c2nc(-c3cccnc3)no2)cc1OCC | 0.841 |
| CCCNC(=O)C/C(C)=N/NC(=O)COc1ccc(C)cc1Br | -0.101 |
| O=C(N/N=C1\CCc2ccccc21)c1ccccc1Cl | -0.225 |
| Oc1cccc(NC(=S)Nc2ccc(SC(F)F)cc2)c1 | 2.92 |

| SMILES | z-score |
| --- | --- |
| COC(=O)c1cc(NC(=O)C23CCC(C)(C(=O)O2)C3(C)C)cc(C(=O)OC)c1 (stereo not given) | 0.577 |
| CCOC(=O)C1=C(CC)Nc2ccccc2N=C1NC(=O)c1cc(S(=O)(=O)N(C)C)ccc1Cl | 0.243 |
| c1ccc(COc2ccc(Nc3ncnc4nc[nH]c34)cc2)cc1 | 0.0418 |
| CN(c1ccccc1)S(=O)(=O)c1ccc(NC(=S)NC(=O)c2ccccc2)cc1 | 3.04 (active) |
| Cc1occc1-c1nnc(SCc2cc(=O)n3cc(Br)ccc3n2)n1C | 0.0968 |
| O=C(CCC(=O)Nc1ccccc1)NNC(=O)COc1ccccc1 | -0.00186 |
| CC1CCCC(C)N1C(=O)CSc1nnnn1-c1cccc2c1CCCC2 (stereo not given) | -0.621 |
| O=C(CCc1ccccc1)Nc1cc(Cl)ccc1O | -0.624 |
| C=CCn1c(-c2ccc(S(=O)(=O)N3CCOCC3)cc2)csc1=Nc1ccccc1 | 0.017 |
| COC(=O)c1cc(OC)c(OC)cc1NCC(=O)Nc1ccc(OC)c(OC)c1 | -0.419 |
| CCN(CC)S(=O)(=O)c1cc(C)c(C)cc1Br | 0.329 |
| c1ccc(-c2oc3ncnc(NCCCn4ccnc4)c3c2-c2ccccc2)cc1 | 0.609 |
| Cc1ccc(CNC(=O)COC(=O)CSc2cc(C)c(Br)cc2C)cc1 | 0.22 |
| CCOc1ccc(S(=O)(=O)N2CCN(Cc3ccccc3)CC2)c2cccnc12 | 0.939 |
| CSc1ccccc1NC(=O)Nc1ccc(Cl)cc1 | 6.38 (active) |
| NNc1nc2c(F)cc(F)cc2s1 | -0.193 |
| CCOC(=O)C1=C(Nc2ccccc2)CC(C)(O)C(C(=O)OCC)C1c1ccc(Cl)cc1 (stereo not given) | -0.445 |
| OCCNc1ncnc2c1ncn2Cc1ccccc1 | -0.662 |
| CCOc1ccc(N2C(=O)CC(N3CCc4ccccc43)C2=O)cc1 (stereo not given) | 1.67 |
| O=C(CN1CCN(Cc2ccc3c(c2)OCO3)CC1)Nc1ccc2c(c1)OCCO2 | 0.156 |
| O=C(CSc1nnc(-c2cnccn2)n1Cc1ccco1)c1ccc(Cl)cc1 | -0.74 |
| CNC(=S)NNC(=O)COc1ccccc1C | -0.0807 |
| COc1ccccc1NC(=O)CC1COc2ccccc2O1 (stereo not given) | 0.0423 |
